The target in assay [1] is Peroxisome proliferator-activated receptor gamma (Homo sapiens) (UniProt P37231). In words: qHTS assay for small molecule antagonists of peroxisome proliferator-activated receptor gamma signaling (AID 588537; active = well fitted inhibition curve with a large enough effect in the signal ratio, with a control signal flat, not every such curve was filed as active; the % refers to the signal ratio; also: potency is read from the fitted curve at half-maximal effect). The gist of the method:
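Antagonist-mode β-lactamase reporter screen run as a titration series. HEK293 PPARγ-UAS-bla cells are stimulated with rosiglitazone (50 nM final) for 16 h, then CCF4 is read at 460/530 nm. Data are scaled between DMSO and rosiglitazone and fitted to the Hill equation.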
(In qHTS, concentration-response curves come from the screen itself.)

The nature of assay [2]: qHTS assay for environmental chemicals that activate the Aryl hydrocarbon Receptor (AhR) signaling pathway (AID 651777). Also: % of control where 0% means no effect; nearly all actives have a fitted effect of over 15% in size. The following applies: 1A2-DRE human hepatoma cells, luciferase, 24 h; activation: hits give high values. The gist of the method:
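Reporter gene assay: hepatoma cells with DRE/CYP1A2-luciferase, 24 hr compound incubation at 37 C, 5% CO2, luminescence after One-Glo (30 min, RT).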

Assay [3] is described as follows: NCATS anti-infectives library activity on HEK293 viability as a counter-qHTS vs the C. elegans viability qHTS (AID 1745854). Also: potency is read from the fitted curve at half-maximal effect. The gist of the method:
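Cytotoxicity counter-screen to a worm viability qHTS: CellTiter-Glo luminescence read 10 min after reagent addition. Compounds (final up to 41.7 uM, a 1:5 dilution series) incubated 24 hr at 37C with 1,500 HEK293 cells per well; digitonin control.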

Assay [4] deals with Zika virus NS2B-NS3 protease (linked construct). In words: Confirmatory screen NINDS AMC qHTS for Zika virus inhibitors (AID 1347152). Also: nearly all actives have a fitted effect of over 70% in size. Also: potency is read from the fitted curve at half-maximal effect. The gist of the method:
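Purified NS2B-NS3 protease with NS2B hydrophilic domain linked to NS3 protease domain by flexible linker, 1 nM final in 10 mM Tris-HCl pH 8.0, 0.01% Tween 20. Compounds preincubated 15 min, room temperature; Bz-Nle-KRR-AMC 10 microM (Km 18.3 µM); 15-min fluorescence change, 4-parameter Hill fit.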

A short description of assay [5]: Confirmatory screen NINDS Rhodamine qHTS for Zika virus inhibitors (AID 1347161). Also: nearly all actives have a fitted effect of over 60% in size. Also: potency is read from the fitted curve at half-maximal effect. The gist of the method:
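Kinetic fluorescence (Ex 480 nm, Em 540 nm) over 15 min with 1.5 microM Rhodamine110 peptide and 25 nM linked protease.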

Assay [6] in a line: Tertiary RLuc qRT-PCR qHTS assay for Zika virus inhibitors (AID 1347169). Also: potency is read from the fitted curve at half-maximal effect; nearly all actives have a fitted effect of over 55% in size. The gist of the method:
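Vero cells (1,000 per well) plated overnight at 37 degrees C, treated with compound in DMSO, then infected with recombinant ZIKV-RLuc (Cambodian) at MOI 1-2 for 48-72 hrs. Live-cell Renilla luciferase substrate added; luminescence read after 1-1.5 hrs.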

Assay [7] in a line: qHTS to identify inhibitors of the type 1 interferon - major histocompatibility complex class I in skeletal muscle: primary screen against the NCATS Mechanism Interrogation Plate v5.0 (MIPE) Libary (AID 1347411). Also: nearly all actives have a fitted effect of over 65% in size. Also: potency is read from the fitted curve at half-maximal effect. The gist of the method:
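Luminescence from CRISPR HiBit-tagged endogenous HLA-B in human myoblasts reported MHC class I level after 24 h of IFN-beta (4 ng/ml) plus compound. Compounds ran as 11-point 1:3 series, top 46 uM final.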

In assay [8] the target is Furin (Homo sapiens) (UniProt P09958). Briefly: Furin counterscreen qHTS for Zika virus inhibitors (AID 1347149).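 Also: purified recombinant full-length human furin enzyme at 5 nM; fluorescence gain from furin cutting a BOC-RVRR-AMC peptide substrate over 15 min; top concentration of the series differs between compounds; plate controls were no-inhibitor control for no effect and no-enzyme control for full effect; nearly all actives have a fitted effect of over 70% in size.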 The gist of the method:
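Counterscreen measures cleavage of 2 microM BOC-RVRR-AMC, below its ~15 microM Km, by 5 nM full-length human furin at pH 7.0 after a 15-min compound preincubation. Inhibition derives from the 15-min fluorescence increase at 37C.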

Assay [9] deals with Zika virus NS2B-NS3 protease (unlinked). Briefly: Optimization of GU AMC qHTS for Zika virus inhibitors: Unlinked NS2B-NS3 protease assay (AID 1347151).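 Also: 0% = no-inhibitor control and -100% = no-enzyme control; nearly all actives have a fitted effect of over 80% in size.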 The gist of the method:
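Noncovalent complex of NS2B hydrophilic domain and NS3 protease domain, 25 nM final, in 10 mM Tris-HCl pH 8.0, 0.01% Tween 20. AMC fluorescence change over 15 min at room temperature was fitted to a 4-parameter Hill equation.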

Assay [10] concerns the target ATP-dependent 6-phosphofructokinase (Trypanosoma brucei brucei) (UniProt O15648). Briefly: qHTS Assay to Find Inhibitors of T. brucei phosphofructokinase: hit validation (AID 492961). Also: potency is read from the fitted curve at half-maximal effect. The gist of the method:
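Measures ADP output of PFK (1.25 nM) at 0.1 mM ATP, 0.5 mM F6P, pH 8.0 TEA buffer with 5 mM MgCl2. No-enzyme wells define full inhibition; uninhibited enzyme wells define zero.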

Assay [11] relates to CP238. Briefly: qHTS profiling for inhibitors of Plasmodium falciparum proliferation (AID 504749). Also: nearly all actives have a fitted effect of over 60% in size. Also: potency is read from the fitted curve at half-maximal effect. Particulars: P. falciparum in erythrocytes, SYBR Green DNA, 72 h; series mostly up to 28.7 µM. The gist of the method: (§1)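 SYBR Green fluorescence of parasite DNA, read after lysis and overnight dark incubation, measured growth over 72 h in erythrocyte culture at 0.3% parasitemia and 2.5% hematocrit. Data normalised to DMSO and 0.29 uM artemisinin, with plate-drift correction.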

The subject of assay [12] is CP247. The assay is described as above. Particulars: P. falciparum in erythrocytes, SYBR Green DNA, 72 h; series mostly up to 28.7 µM. The gist of the method:
as §1

In assay [13] the test system is CP286. The description is as above. The following applies: P. falciparum in erythrocytes, SYBR Green DNA, 72 h; series mostly up to 28.7 µM. The gist of the method: as §1
The test system of assay [14] is DFO2036. Described as above. Particulars: P. falciparum in erythrocytes, SYBR Green DNA, 72 h; series mostly up to 28.7 µM. The gist of the method: as §1
Assay [15] deals with Dd2. Described as above. Particulars: P. falciparum in erythrocytes, SYBR Green DNA, 72 h; series mostly up to 28.7 µM. The gist of the method: as §1
The test system of assay [16] is ECU. Described as above. Particulars: P. falciparum in erythrocytes, SYBR Green DNA, 72 h; series mostly up to 28.7 µM. The gist of the method:
as §1

The test system of assay [17] is GB4. Described as above. Particulars: P. falciparum in erythrocytes, SYBR Green DNA, 72 h; series mostly up to 28.7 µM. The gist of the method: as §1
The subject of assay [18] is HB3. The description is as above. The following applies: P. falciparum in erythrocytes, SYBR Green DNA, 72 h; series mostly up to 28.7 µM. The gist of the method: as §1
Assay [19] deals with TAB109. Described as above. The following applies: P. falciparum in erythrocytes, SYBR Green DNA, 72 h; series mostly up to 28.7 µM. The gist of the method:
as §1

Assay [20] relates to W2. Described as above. Particulars: P. falciparum in erythrocytes, SYBR Green DNA, 72 h; series mostly up to 28.7 µM. The gist of the method:
as §1

Several values for one entry are separate records, joined by “and”; a condition that tells them apart may be missing. Equal entries are not always repeated. Inconclusive results are not listed. A number with no mark means an inactive call. Activity calls are given as the source filed them. Unless noted, calls follow the shape of the dose curve; as a rule, active = well fitted curve in the direction sought with a large enough effect; inconclusive = small, poorly fitted or top-dose-only effect, or another doubt; inactive = no such curve, though single readings can be large; an effect the other way counts as inactive or inconclusive.

Peroxisome proliferator-activated receptor gamma (Homo sapiens), sequence (P37231 whole entry, looked up): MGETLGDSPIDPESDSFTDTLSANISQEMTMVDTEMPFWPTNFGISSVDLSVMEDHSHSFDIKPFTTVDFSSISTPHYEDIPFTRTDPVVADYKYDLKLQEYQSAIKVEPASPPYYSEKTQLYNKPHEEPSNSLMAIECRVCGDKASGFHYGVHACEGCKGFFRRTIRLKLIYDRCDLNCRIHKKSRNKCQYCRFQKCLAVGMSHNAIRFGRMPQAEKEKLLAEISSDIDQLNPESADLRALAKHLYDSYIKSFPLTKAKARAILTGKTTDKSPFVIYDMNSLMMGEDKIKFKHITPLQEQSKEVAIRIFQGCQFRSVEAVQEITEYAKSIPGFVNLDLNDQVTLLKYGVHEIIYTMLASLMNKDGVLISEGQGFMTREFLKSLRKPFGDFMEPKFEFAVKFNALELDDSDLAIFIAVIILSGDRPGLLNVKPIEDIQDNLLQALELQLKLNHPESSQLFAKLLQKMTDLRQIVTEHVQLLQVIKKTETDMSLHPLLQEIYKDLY
ATP-dependent 6-phosphofructokinase (Trypanosoma brucei brucei), sequence (O15648 whole entry, looked up): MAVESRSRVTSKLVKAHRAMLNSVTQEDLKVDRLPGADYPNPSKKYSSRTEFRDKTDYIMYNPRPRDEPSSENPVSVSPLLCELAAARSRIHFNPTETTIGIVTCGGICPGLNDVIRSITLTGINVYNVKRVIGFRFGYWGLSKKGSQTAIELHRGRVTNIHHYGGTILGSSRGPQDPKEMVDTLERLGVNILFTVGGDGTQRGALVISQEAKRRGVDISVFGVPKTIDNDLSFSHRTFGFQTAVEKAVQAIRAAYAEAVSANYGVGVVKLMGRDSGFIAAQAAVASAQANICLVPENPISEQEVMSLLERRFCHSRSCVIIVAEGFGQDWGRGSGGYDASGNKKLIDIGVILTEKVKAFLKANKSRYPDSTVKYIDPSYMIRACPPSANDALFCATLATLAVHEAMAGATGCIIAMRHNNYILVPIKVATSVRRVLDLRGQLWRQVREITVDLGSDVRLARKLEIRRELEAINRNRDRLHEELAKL
Furin (Homo sapiens), sequence (P09958 whole entry, looked up): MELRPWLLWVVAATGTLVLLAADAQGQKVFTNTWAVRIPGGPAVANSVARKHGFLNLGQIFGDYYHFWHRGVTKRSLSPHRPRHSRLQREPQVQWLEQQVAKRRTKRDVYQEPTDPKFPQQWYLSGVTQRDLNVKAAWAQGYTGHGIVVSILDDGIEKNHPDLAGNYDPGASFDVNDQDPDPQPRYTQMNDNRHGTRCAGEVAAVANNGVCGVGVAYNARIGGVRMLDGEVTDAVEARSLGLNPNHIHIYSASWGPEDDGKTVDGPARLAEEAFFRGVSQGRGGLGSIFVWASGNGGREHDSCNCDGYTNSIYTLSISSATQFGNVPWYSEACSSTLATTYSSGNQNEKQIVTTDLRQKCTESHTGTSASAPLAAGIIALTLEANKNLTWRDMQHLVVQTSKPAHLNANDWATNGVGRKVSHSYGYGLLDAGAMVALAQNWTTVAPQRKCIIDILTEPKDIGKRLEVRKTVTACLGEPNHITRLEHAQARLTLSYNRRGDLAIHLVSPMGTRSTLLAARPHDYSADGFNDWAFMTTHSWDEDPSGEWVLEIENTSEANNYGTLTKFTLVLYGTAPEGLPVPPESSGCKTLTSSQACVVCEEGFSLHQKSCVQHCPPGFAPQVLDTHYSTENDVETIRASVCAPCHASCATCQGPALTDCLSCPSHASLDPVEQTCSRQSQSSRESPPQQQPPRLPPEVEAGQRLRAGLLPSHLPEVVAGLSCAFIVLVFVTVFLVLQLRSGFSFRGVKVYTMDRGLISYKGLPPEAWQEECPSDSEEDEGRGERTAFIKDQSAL

Take `C[C@@H]1Cc2c(Cl)cc(C(=O)N[C@@H](Cc3ccccc3)C(=O)O)c(O)c2C(=O)O1`: the Potency in assay [1] is 2 µM (active). The activation in [2] is 8.7%.
Regarding `Cc1sc2c(c1C)C(c1ccc(Cl)cc1)=N[C@@H](CC(=O)Nc1ccc(O)cc1)c1nnc(C)n1-2`, the Potency entry in assay [3] was “inactive”.
For `CC(C)=CCC[C@]1(C)C=Cc2c(O)c3c(c(CC=C(C)C)c2O1)O[C@]12C(=C[C@@H]4CC1C(C)(C)O[C@@]2(C/C=C(/C)C(=O)O)C4=O)C3=O`, the Potency in [4] was 9.87 µM (active); in assay [5] it was 2.48 µM (active); in assay [6] it was 2.94 µM (active).
For the compound `C/C(=C\c1csc(C)n1)[C@@H]1C[C@@H]2O[C@@H]2CCC[C@H](C)[C@H](O)[C@@H](C)C(=O)C(C)(C)[C@@H](O)CC(=O)O1`, the Potency entry in assay [7] was “inactive”.
On to `CC[C@H]1/C=C\C=C/C[C@@H](C)[C@H](O)[C@@](C)(O)C(=O)[C@@H](C)[C@H](O)[C@@H](C)C(=O)[C@@H](C)[C@H](O)[C@@H](C)/C=C\C(=O)O[C@@H]2[C@H](C)[C@H](CC1)O[C@]1(CC[C@H](C)[C@H](C[C@@H](C)O)O1)[C@H]2C`, for which the Potency was 20.8 µM (active) in assay [7] and 15.8 µM (active) in [3].
On to `C[C@@H]1[C@@H]2Cc3ccc(O)cc3[C@@]1(C)CCN2CCc1ccccc1`, for which the Potency entry in [8], in [4] and in [5] was “inactive” in each case. Besides, the compound was called inactive in assay [9].
As to `C[N+](C)(C)CC(=O)[O-]`, the Potency entry in [10], in assay [11], in assay [12], in [13], in assay [14] and in assay [15] was “inactive” in each case. In addition, the Potency result in assay [16], in assay [17], in assay [18], in assay [19] and in assay [20] was “inactive” each time.
Turning to `COC(=O)c1ccccc1C(=O)OC`, the Potency entry in assay [1] was “inactive”. Besides, the activation in assay [2] was 1.37% and 0.566%.
Consider `C[C@H]1[C@H]2Cc3ccc(O)cc3[C@]1(C)CCN2CCc1ccccc1`, for which the Potency entry in assay [8] is “inactive”. In addition, the result in assay [9] was inactive. Further, in [6], the Potency was 47.5 µM (active).
As to `Oc1cc[c]([Hg][Cl])cc1`, the Potency in assay [10] is 2.82 µM (active); in assay [11] it was 10 µM (active); in assay [12] it was 5.01 µM (active); in assay [13], 10 µM (active); in assay [14], 8.91 µM (active); in assay [15], 11.2 µM (active). Moreover, the Potency in assay [16] is 10 µM (active); in assay [17], 6.75 µM (active); in assay [18], 11.2 µM (active); in [19], 7.08 µM (active); in [20] it was 5.36 µM (active).

The values above are taken from PubChem BioAssay (NCATS).
